# Assay outcomes (PubChem)
# Rows were chosen to be rich in hits. Some 19% of all compounds tested hit in one or more screens of this group.
# DT40 TDP1 CPT = qHTS for Inhibitors of human tyrosyl-DNA phosphodiesterase 1 (TDP1): qHTS in cells in presence of CPT; chicken DT40 Tdp1-/-;hTDP1 cells + 20 nM CPT, ATP luminescence, 48 h; Potency, µM (titrated, usually from 46.2 µM), inactives show top-dose activity change, negative = growth inhibition, actives largely listed as inhibitors; actives 12% (n = 420,000); AID 686979, 2013; note: potency is the fitted concentration of half-maximal effect; % is set by controls: 0 for no effect and ±100 for the full control effect; nearly all actives have a fitted effect of over 55% in size
#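 Chicken DT40 Tdp1-/- cells complemented with human TDP1, 400 cells/well, exposed to compounds plus 20 nM camptothecin for at least 48 h at 37 C; viability read as ATP content by CellTiter-Glo luminescence.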
# DT40 TDP1 no CPT = qHTS for Inhibitors of human tyrosyl-DNA phosphodiesterase 1 (TDP1): qHTS in cells in absence of CPT | Potency, µM (titrated, usually from 46.2 µM), for inactives: top-dose activity change, negative = growth inhibition, hits mostly inhibitors | AID 686978, 2013 | DT40 Tdp1-/- hTDP1 cells, no CPT, ATP luminescence, 48 h | actives 15% (n = 420,000); note: potency is the fitted concentration of half-maximal effect; % is set by controls: 0 for no effect and ±100 for the full control effect; nearly all actives have a fitted effect of over 55% in size
#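 Readout: luminescence from CellTiter-Glo after 30 min in the dark at RT. Cells: DT40 Tdp1-/- with stable hTDP1, 400/well. Exposure: compounds alone, ≥48 hr, 37 °C.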
# IL1B secr inh = qHTS for Inhibitors of Inflammasome Signaling: IL-1-beta AlphaLISA Primary Screen; THP-1 LPS/ATP IL-1B secretion, AlphaLISA, 16 h; stronger effect = lower value; activity change, % at 57.5 µM; actives 4.7% (n = 360,000); AID 743279, 2014; in the data active = activity change below about -50%; inconclusive = mostly about -30% to -49%; note: % is set by controls: 0 for no effect and ±100 for the full control effect
#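 THP-1 cells pretreated 1 hr with compounds (up to 57.5 uM final), then stimulated with LPS (250 ng/mL final) plus ATP (1.25 mM final); secreted IL-1B measured by AlphaLISA after 16 hr, decreased signal indicating inhibition.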
# ASM inhibitor = Inhibitors of Secretory Acid Sphingomyelinase (S-ASM): qHTS; Potency, µM (top dose mostly 57.5 µM), without a hit: at the highest dose activity change, negative = inhibition, actives largely listed as inhibitors; Sphingomyelin phosphodiesterase (Homo sapiens), P17405; placental ASM, HMU-PC fluorogenic substrate, 60 min; actives 0.006% (n = 340,000); note: potency is the fitted concentration of half-maximal effect
# Target sequence (P17405 47-631 limits assumed): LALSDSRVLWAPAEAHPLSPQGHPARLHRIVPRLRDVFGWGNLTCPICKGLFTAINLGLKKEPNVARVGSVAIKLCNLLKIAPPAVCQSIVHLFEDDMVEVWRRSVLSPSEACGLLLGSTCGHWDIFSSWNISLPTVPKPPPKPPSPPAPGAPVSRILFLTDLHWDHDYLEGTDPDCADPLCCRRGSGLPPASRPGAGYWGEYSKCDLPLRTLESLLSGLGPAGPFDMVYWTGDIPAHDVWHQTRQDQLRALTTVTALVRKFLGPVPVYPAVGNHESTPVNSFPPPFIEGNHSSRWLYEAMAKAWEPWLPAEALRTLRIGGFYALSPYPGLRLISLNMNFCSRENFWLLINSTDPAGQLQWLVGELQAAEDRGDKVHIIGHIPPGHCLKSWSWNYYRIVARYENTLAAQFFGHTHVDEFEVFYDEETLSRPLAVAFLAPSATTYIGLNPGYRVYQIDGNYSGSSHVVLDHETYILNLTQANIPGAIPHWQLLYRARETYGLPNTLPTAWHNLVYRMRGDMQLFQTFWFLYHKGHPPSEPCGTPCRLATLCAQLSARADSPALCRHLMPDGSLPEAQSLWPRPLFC
#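 Human placenta-derived ASM preincubated with compound 10 min at room temperature, then reacted with 9 uM (final) fluorogenic HMU-PC substrate for 60 min at 37 C. Stop solution raises pH to 10; fluorescence read at Ex 386/Em 447 nm.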
# HepG2 viability = qHTS for Inhibitors of TGF-b: Cytotox Counterscreen. HepG2 CAGA-GFP viability, ATP luminescence, 18 h. AID 588856, 2011. Potency, µM (series often up to 46.1 µM), for the others: at the highest dose activity change, negative = cytotoxicity, usual class: cytotoxic. actives 0.76% (n = 410,000); note: potency is the fitted concentration of half-maximal effect
#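 HepG2 CAGA-GFP cells (1000/well, DMEM with 1% FBS) received compound, then TGF-beta at 500 pg/mL final, and were incubated 18 hours at 37 degrees C. Viability was read by CellTiter-Glo luminescence. Media-only wells were set as complete cell-killing and DMSO as no toxicity.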
# TGFb SMAD3 inh = qHTS for Inhibitors of TGF-b. HepG2 CAGA-GFP TGF-b/SMAD3 reporter, GFP fluorescence, 18 h; TGF-beta stimulated, 500 pg/mL final. Potency, µM (doses to about 46.1 µM), for inactives: at the top dose activity, negative = inhibition, usual class: inhibitors. actives 1.2% (n = 410,000). AID 588855, 2011; note: potency is the fitted concentration of half-maximal effect; % is set by controls: 0 for no effect and ±100 for the full control effect; nearly all actives have a fitted effect of over 65% in size
#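 Per well, imaged GFP fluorescence of HEPG2 CAGA-GFP cells gives the signal; cells get compound, then TGF-beta (500 pg/mL final), 18 h at 37 degrees C; %Activity versus -TGF-beta and +DMSO controls.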
# * marks the source's active call; other numbers are inactive results; ? = inconclusive; · = not tested or not shown. Unless noted, calls come from the whole dose curve; as a rule, active = well fitted curve in the direction sought with a large enough effect; inconclusive = small, poorly fitted or top-dose-only effect, or another doubt; inactive = no such curve, though single readings can be large; an effect the other way counts as inactive or inconclusive.
SMILES,DT40 TDP1 CPT,DT40 TDP1 no CPT,IL1B secr inh,ASM inhibitor,HepG2 viability,TGFb SMAD3 inh
C[C@@H]1NS(=O)(=O)[C@H]2C[C@@H]3C=C[C@]2(O3)[C@H]1OC(=O)c1ccc(C(C)(C)C)cc1,23µM*,16µM*,0,-2%,-6%,-9%
COc1ccc(C(=O)CC2(O)C(=O)N(Cc3ccccc3Cl)c3ccccc32)cc1 (stereo not drawn),·,·,·,·,-12%,-19%
COCCCN1C(=O)c2[nH]nc(-c3cc(C)ccc3O)c2C1c1ccc(F)cc1 (stereo not drawn),?,?,·,·,-27%,-18%
Cc1cccc(C)c1-n1nnnc1C(c1ccccc1OC(F)(F)F)N1CCN(C/C=C/c2ccccc2)CC1 (stereo not drawn),?,21µM*,32,·,-10%,-28%
CCCCNC(=O)c1nc(C2CCN(S(=O)(=O)c3csc(C(=O)O)c3)CC2)oc1-c1ccccc1,-6%,1%,21,·,-14%,-16%
O=C(Nc1cccc(-c2ccc(N3CCOCC3)nn2)c1)c1ccccc1,?,?,-21,6%,-7%,13%
CSc1ccccc1OCc1cc(C(=O)NCC(C)Oc2cccnc2)no1 (stereo not drawn),?,16µM*,-17,·,-16%,3%
CC(=O)N(Cc1cccnc1)c1cccc(-c2nc3ccccc3s2)c1,?,?,-62*,-1%,-5%,-23%
COc1ccc(CC(=O)NC(C)(C)CC(C)=O)cc1OC,-12%,-2%,24,3%,-81%,8%
Nc1nc(-c2ccc3ccccc3c2)cs1,7%,-29%,-67*,-2%,-38%,-5%
O=C(N[C@H]1CCC(=O)N([C@H](CSc2ccc(Br)cc2)Cc2ccccc2)CC1)OCc1ccccc1,?,18µM*,-23,-11%,-1%,?
O=C(CN1C(=O)C2(SCC(=O)N2c2ccc(F)c(F)c2)c2ccccc21)Nc1ccccc1F (stereo not drawn),-12%,-20%,·,·,-5%,-10%
CCCc1nnc(NC(=O)CCC(=O)N2CCC(Cc3ccccc3)CC2)s1,26µM*,21µM*,17,-3%,-1%,-8%
CCOc1ccc(/C=C/C(=O)N(C)CC(=O)Nc2cccc(F)c2)cc1OCC,10%,-5%,25,59%,-5%,0%
COc1ccc(OC)c(-c2csc(NC(=O)C3=COCCO3)n2)c1,16µM*,18µM*,-12,-4%,-21%,?
CC(=O)Oc1c(Cl)cc(Cl)cc1/C=C/c1ccc2ccccc2n1,?,-6%,-66*,-10%,-90%,0%
NNC(=O)c1cccc(Cn2cc(Br)c([N+](=O)[O-])n2)c1,?,?,-17,-2%,-22%,0%
C=CCn1c(CCCNC(=O)C(C)(C)C)nc2ccccc21,?,?,24,5%,-23%,0%
O=C(NCc1ccccc1)C1Cc2c(-c3ccc(Cl)cc3)ccnc2O1 (stereo not drawn),0.65µM*,0.82µM*,53,·,15%,?
C[C@H](CO)N1C[C@H](C)[C@@H](CN(C)S(=O)(=O)c2ccccc2)Oc2ccc(NC(=O)NC3CCCCC3)cc2C1=O,?,21µM*,-1,4%,-4%,-2%
COc1ccc(NC(=O)Nc2ccc3c(c2)C(=O)N([C@@H](C)CO)C[C@@H](C)[C@@H](CN(C)S(=O)(=O)c2cn(C)cn2)O3)cc1,14%,4%,14,-17%,-20%,4%
CCCNC(=O)C1(C)CCN1C(=O)C/C=C/c1ccccc1 (stereo not drawn),-22%,-25%,8,·,0%,9%
CCOc1ccccc1/C=C/c1onc(C)c1S(=O)(=O)N1CCC(C(=O)NC(C)(C)C)CC1,?,?,-4,-1%,4%,32%
C/C=C/c1ccc(OCc2cc(=O)n3cc(C)ccc3n2)c(OC)c1,?,18µM*,25,-8%,-19%,?
Cc1ccccc1OC1C(=O)N(CC2CCCO2)C1c1ccc2c(c1)OCO2 (stereo not drawn),15µM*,13µM*,1,-2%,14%,-4%
SMILES,DT40 TDP1 CPT,DT40 TDP1 no CPT,IL1B secr inh,ASM inhibitor,HepG2 viability,TGFb SMAD3 inh
Cc1ccccc1NC(=O)c1c(C)nc(SCC(=O)OCc2ccccc2)c(C#N)c1-c1ccc(F)cc1,?,15µM*,6,3%,-10%,-5%
Cc1cccc(C(=O)NC(=S)Nc2ccc(S(=O)(=O)N3CCN(C)CC3)cc2)c1,?,23µM*,0,-1%,-4%,-5%
Cc1onc(-c2c(F)cccc2Cl)c1C(=O)Oc1ccccc1,?,13µM*,13,·,-28%,?
CCOc1ccc(NC(=O)CSc2nncc(=O)n2N)cc1,-20%,-4%,0,-2%,1%,5%
CCC(=O)Nc1cccc(-c2nc3ccc(C)cc3o2)c1,0%,?,-23,-2%,-17%,-6%
O=C(Nc1cccc(C(F)(F)F)c1)Nc1ccc2[nH]c(=O)[nH]c2c1,24%,-19%,24,-2%,-5%,-7%
CCOC(=O)c1c(C)[nH]c(C)c1S(=O)(=O)NCC(=O)NCc1cccc(Br)c1,-22%,-23%,·,·,-6%,-8%
O=C(NC1CCCC1)c1cc2c(ccc3ccccc32)o1,?,21µM*,-8,-2%,-3%,?
O=C(CSc1nc2ccccc2n1Cc1cccc(F)c1)N1CCN(c2ccc(F)cc2)CC1,?,?,·,·,-13%,-9%
CCc1nn2c(=O)cc(COC(=O)CNC(=O)c3ccccc3)nc2s1,-6%,-6%,·,·,-16%,-40%
Cc1cc(C(=O)Nn2c(C3CCCCC3)nc3ccccc3c2=O)ccc1[N+](=O)[O-],?,?,51,-18%,-54%,20µM*
